# Bioassay records deposited in PubChem by Broad Institute.
# STK33 kin inh – blocks human STK33 kinase activity. ADP-Glo luminescence, MBP substrate. inhibition, % at 12.5 µM. actives 0.44% (n = 27,000); in the data active = inhibition above about 20%; inconclusive = no clear call, values can overlap the other calls
# Target sequence (Q9BYT3 whole entry, looked up): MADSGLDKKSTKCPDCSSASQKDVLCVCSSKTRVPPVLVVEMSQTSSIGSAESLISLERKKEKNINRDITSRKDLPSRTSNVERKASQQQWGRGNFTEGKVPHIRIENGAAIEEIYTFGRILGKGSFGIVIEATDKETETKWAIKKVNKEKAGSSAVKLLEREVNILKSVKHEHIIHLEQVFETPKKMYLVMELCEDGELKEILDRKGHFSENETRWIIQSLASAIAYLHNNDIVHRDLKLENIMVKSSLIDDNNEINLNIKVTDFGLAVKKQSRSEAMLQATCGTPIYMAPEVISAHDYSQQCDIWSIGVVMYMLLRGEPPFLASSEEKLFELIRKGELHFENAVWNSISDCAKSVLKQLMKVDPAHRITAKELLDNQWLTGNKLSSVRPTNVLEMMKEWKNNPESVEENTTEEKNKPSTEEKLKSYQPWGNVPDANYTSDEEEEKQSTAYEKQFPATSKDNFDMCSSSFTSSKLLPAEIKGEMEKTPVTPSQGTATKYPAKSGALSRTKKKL
# PD-1 reversal – reversal of PD-1 mediated T-cell inhibition | primary human CD4 T cells, PD-L1 beads, CellTiter-Glo 96 h | activation, % (test concentration not listed) | 29,000 tested, under 10 active | AID 2316; call rule not given here;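 note: 0% = median vehicle wells and 100% = positive control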
# NOMO-1 viab – STK33 inhibitor candidate reducing NOMO-1 cell viability; NOMO-1 AML viability, CellTiter-Glo luminescence, 72 h; inhibition, % (concentration not given with the values); actives 7.5% (n = 37,000); AID 2330; in the data active = inhibition above about 80%; inconclusive = no clear call, values can overlap the other calls
# * = called active by the depositor; u = inconclusive; x = no result given. The sample as a whole holds a higher share of hits than the screen did.
SMILES,STK33 kin inh,PD-1 reversal,NOMO-1 viab
Cc1ccc(S(=O)(=O)N(C)C[C@@H]2Oc3ccc(NC(=O)C4CC4)cc3CC(=O)N([C@H](C)CO)C[C@H]2C)cc1,-2,0,11
COc1ccc(CN2C(=O)C(O)(CC(=O)c3ccc4c(c3)CCCC4)c3ccccc32)cc1OC (stereo not given),4,-2,47
COc1ccc(C2Nn3c(C)nnc3SC2C(=O)NCc2ccco2)cc1Cl (stereo not given),x,1,32
NCCNS(=O)(=O)c1cccc2c(Cl)cccc12,5,3,31
C[C@H]1CN([C@@H](C)CO)C(=O)c2cc(NC(=O)CCCCCC(=O)Nc3ccccc3N)ccc2O[C@H]1CN(C)Cc1ccc(-c2ccccc2)cc1,x,-2,109*
CC1CNCCN1S(=O)(=O)c1cccc2cnccc12 (stereo not given),9,-1,73
COc1cc(/C=C/C(=O)N2CCC=CC2=O)cc(OC)c1OC,2,x,119*
C[C@@H]1CN([C@H](C)CO)C(=O)c2cc(NS(=O)(=O)c3ccc(F)cc3)ccc2O[C@H]1CN(C)Cc1ccccc1,x,1,17
COc1cc([C@@H]2c3cc4c(cc3[C@@H](O[C@@H]3O[C@@H]5CO[C@@H](C)O[C@H]5[C@H](O)[C@H]3O)[C@H]3COC(=O)[C@H]23)OCO4)cc(OC)c1O,-1,x,117*
Cc1ccc(NS(=O)(=O)c2cc(C(=O)Nc3ccccc3C(=O)N3CCOCC3)ccc2Cl)c(C)c1,0,2,-1
C[C@H]1CN([C@@H](C)CO)C(=O)c2cc(NC(=O)Nc3cccc4ccccc34)ccc2O[C@H]1CN(C)Cc1ccc2c(c1)OCO2,-1,0,97*
CC1(C)CC[C@]2(C(=O)O[C@@H]3O[C@H](CO)[C@@H](O)[C@H](O)[C@H]3O)CC[C@]3(C)C(=CCC4[C@@]5(C)C[C@H](O)[C@H](O[C@@H]6O[C@H](C(=O)O)[C@@H](O)[C@H](O)[C@H]6O)[C@@](C)(CO)C5CC[C@]43C)C2C1 (stereo not given in full),-2,-1,0
COc1ccc(S(=O)(=O)Nc2cccc3c2O[C@H](CN(C)Cc2ccc(Cl)c(Cl)c2)[C@H](C)CN([C@@H](C)CO)C3=O)cc1,x,-2,31
O=C(C1=C[C@@H](c2ccc3c(c2)OCO3)C[C@@H](OCc2ccc(CO)cc2)O1)N1CCCCC1,-2,x,x
O=C(CNC(=O)c1cn(-c2ccccc2)nc1-c1ccccc1)c1ccccc1,-1,x,6
CC1(C)CC(=O)C2=C(C1)Nc1ccccc1N(C(=O)C(F)(F)F)C2c1ccc(Cl)cc1Cl (stereo not given),x,0,87*
CCN(CC)c1ccc2cc(C(N)=O)c(=Nc3ccc(F)cc3)oc2c1,x,-1,94*
CC(C)NC(=O)N(C)C[C@H]1Oc2ccc(NC(=O)CCCCCC(=O)Nc3ccccc3N)cc2CC(=O)N([C@H](C)CO)C[C@H]1C,x,0,15
Cc1ccc(S(=O)(=O)N(C)C[C@H]2Oc3ccc(NC(=O)Nc4ccc(F)cc4)cc3CC(=O)N([C@H](C)CO)C[C@H]2C)cc1,-4,-2,-10
C[C@H]1CN([C@@H](C)CO)C(=O)Cc2cc(NC(=O)Cc3cn(C)c4ccccc34)ccc2O[C@H]1CN(C)S(=O)(=O)c1cccs1,2,1,13
O=C(COc1ccc(Cl)cc1)CC(=O)c1ccc(Cl)cc1,x,-3,110*
C[C@@H]1CN([C@H](C)CO)C(=O)c2cc(NC(=O)Nc3cccc4ccccc34)ccc2O[C@H]1CN(C)S(C)(=O)=O,x,1,8
Brc1ccccc1-c1nc2ccccc2c2nc3ccccc3n12,x,-1,50
CC1(C)CC[C@]2(C(=O)O)CC[C@]3(C)C(=CCC4[C@@]5(C)CC[C@H](O[C@@H]6O[C@H](CO)[C@@H](O)[C@H](O)[C@H]6O)C(C)(C)C5CC[C@]43C)[C@@H]2C1 (stereo not given in full),-8,-10,120*
COc1cccc(-c2cc(C(=O)NCc3ccco3)c3cc(C)cc(C)c3n2)c1,1,x,10
SMILES,STK33 kin inh,PD-1 reversal,NOMO-1 viab
COc1ccc(NC(=O)Nc2ccc3c(c2)C(=O)N([C@@H](C)CO)C[C@H](C)[C@@H](CN(C)Cc2ccc(-c4ccccc4)cc2)O3)cc1,4,-5,82*
COc1cc2cc(C)nc(Cc3cccc4ccccc34)c2cc1OC,x,-2,86*
Cc1cc(COc2ccccc2OCc2cc(C)no2)on1,-3,x,x
c1cncc(-c2nc3ccc4ccccc4c3c3c2CCCC3)c1,x,-1,72
CC1C[C@@]23CC4C(C)(C)[C@@]5(C[C@]4(CN2C1=O)N(C)C3=O)C(=O)Nc1c5ccc2c1C(=O)CC(C)(C)O2 (stereo not given in full),-2,0,118*
Cc1ccc(S(=O)(=O)N(C)C[C@@H]2Oc3c(NC(=O)Nc4ccc(F)cc4)cccc3C(=O)N([C@@H](C)CO)C[C@@H]2C)cc1,x,-3,57
O=C1c2ccccc2-c2n[nH]c3cccc1c23,111*,-3,62
C[C@@H]1CN([C@H](C)CO)C(=O)c2cc(NC(=O)Nc3cccc4ccccc34)ccc2O[C@@H]1CN(C)Cc1ccc(-c2ccccc2)cc1,x,x,90*
CNC[C@H]1Oc2ccc(NC(=O)C3CC3)cc2C(=O)N([C@H](C)CO)C[C@H]1C,x,x,23
C[C@H](CO)N1C[C@H](C)[C@H](CN(C)C(=O)Nc2ccccc2)Oc2c(NC(=O)c3nc4ccccc4s3)cccc2C1=O,x,-3,46
C[C@H]1CN([C@@H](C)CO)C(=O)c2cc(NC(=O)Cc3ccccc3)ccc2O[C@H]1CN(C)C(=O)Nc1cccc2ccccc12,1,-1,33
[O-][n+]1onc2c1CCc1c-2nc(-c2ccco2)n1O,x,0,-7
C[C@@H]1CN([C@H](C)CO)C(=O)Cc2cc(NS(=O)(=O)c3ccc(Cl)cc3)ccc2O[C@@H]1CN(C)Cc1ccc(Oc2ccccc2)cc1,2,0,82*
Cc1sc2ncnc(NCCCN3CCOCC3)c2c1-c1ccccc1,0,x,19
C[C@@H]1CN([C@H](C)CO)C(=O)Cc2cc(NC(=O)NC3CCCCC3)ccc2O[C@@H]1CN(C)Cc1ccccc1,x,-1,42
C[C@H](CO)N1C[C@H](C)[C@H](CN(C)Cc2ccc(-c3ccccc3)cc2)Oc2ccc(NC(=O)CCCCCC(=O)Nc3ccccc3N)cc2C1=O,x,0,65
C[C@H](CO)N1C[C@H](C)[C@H](CN(C)Cc2ccc(C(=O)Nc3ccccc3N)cc2)Oc2ccc(NS(=O)(=O)c3ccc(Cl)cc3)cc2C1=O,x,1,96*
C[C@@H]1CN([C@@H](C)CO)C(=O)Cc2cc(NC(=O)Cn3cnnn3)ccc2O[C@@H]1CN(C)S(C)(=O)=O,-1,x,-14
C[C@@H]1CN([C@H](C)CO)C(=O)c2cccc(NC(=O)CCCCCC(=O)Nc3ccccc3N)c2O[C@@H]1CN(C)Cc1ccccc1,x,1,48
